According to PubChem BioAssay (EPA / NIEHS):
Inconclusive results are not listed. Activity calls are given as the source filed them. Rule for the calls, unless noted: active = hit-call score of the fitted dose curve at least 0.9, where 1 is the maximum; inactive = score below 0.9.

Tests used:
[1] = APR_HepG2_CellCycleArrest_1hr: Apredica 1-hour HepG2 Assay for Cell Cycle Arrest (AID 2282666); details: high-content imaging, actives raise or lower the signal
Procedure, shortened: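 Cell cycle arrest scored from nuclear DNA content (Hoechst 33342) using high-content imaging of fixed HepG2 cells after 1 h treatment across 0.39–200 uM, in duplicate. Gain or loss fitted relative to 0.5% DMSO.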

[2] = ACEA_ER_80hr: ACEA Biosciences xCELLigence Real-Time Cell Analysis on Estrogen Receptor Agonism for Proliferation (AID 2282667; active = hit-call score of the fitted dose curve at least 0.9, where 1 is the maximum); details: T47D proliferation, impedance (xCELLigence), 80 h
Procedure, shortened: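 Real-time electrical impedance tracked growth of the human breast line T47D, with the 80 h post-dosing value used. Dosing spanned eight 1:4 steps down from a 100 uM final top concentration, run in duplicate.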

[3] = APR_HepG2_CellLoss_1hr: Apredica 1-hour HepG2 Assay for Cell Loss (AID 2282668); details: high-content imaging;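 note: curves fitted both ways against DMSO so gain or loss of cells counts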
Procedure, shortened: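 Cell number comes from high-content imaging of Hoechst-labelled nuclei in fixed HepG2 cells. Cells were exposed for 1 h to ten concentrations from 0.39 to 200 uM in 0.5% DMSO. Gain or loss was fitted against DMSO controls.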

[4] = APR_HepG2_MicrotubuleCSK_1hr: Apredica 1-hour HepG2 Assay for Microtubule CSK Stabilty (AID 2282669); details: HepG2 microtubule cytoskeleton imaging, actives raise or lower the signal
Procedure, shortened: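 Alpha-tubulin immunofluorescence, imaged by automated high-content microscopy with Hoechst nuclear segmentation, measured cytoskeletal change after 1 h dosing of HepG2 at 0.39–200 uM in 0.5% DMSO. Activity fitted in both directions relative to DMSO.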

[5] = APR_HepG2_p53Act_1hr: Apredica 1-hour HepG2 Assay for p53 Activation (AID 2282671); details: high-content imaging, actives raise or lower the signal
Procedure, shortened: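 After 1 h exposure (0.39–200 uM, 0.5% DMSO final, duplicates), fixed HepG2 cells were labelled with anti-p53 antibody plus Hoechst nuclear stain. Fluorescence quantified by automated 20x imaging; changes fitted in both directions against DMSO.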

[6] = APR_HepG2_MitoticArrest_1hr: Apredica 1-hour HepG2 Assay for Mitotic Arrest (AID 2282672); details: high-content imaging, actives raise or lower the signal
Procedure, shortened: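 Ten-point concentration series (0.39 to 200 uM, duplicates, 0.5% v/v DMSO) applied to human HepG2 liver cells for 1 hr. High-content imaging of phospho-histone H3 and Hoechst-stained nuclei after fixation and permeabilization; DMSO-normalised bidirectional fit.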

[7] = APR_HepG2_P-H2AX_1hr: Apredica 1-hour HepG2 Assay for H2AX Phosphorylation (AID 2282673); details: high-content imaging, actives raise or lower the signal
Procedure, shortened: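 Phospho-H2A.x immunofluorescence (1:200, FITC secondary) plus Hoechst nuclear stain, quantified by high-content imaging in HepG2 after 1 hr compound exposure. Ten concentrations, 0.39 to 200 uM, in duplicate with 0.5% DMSO; fit both directions against DMSO.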

[8] = APR_HepG2_MitoMass_1hr: Apredica 1-hour HepG2 Assay for Mitochondrial Mass (AID 2282674); details: high-content imaging, actives raise or lower the signal
Procedure, shortened: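 Mitochondrial mass is taken from MitoTracker Red CMXRos (250 nM, 30 min, pre-fixation) fluorescence imaged at 20x in HepG2 cells. Exposure lasted 1 hr across ten concentrations, 0.39 to 200 uM, 0.5% DMSO; DMSO baseline, bidirectional fitting.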

[9] = APR_HepG2_CellCycleArrest_24hr: Apredica 24-hour HepG2 Assay for Cell Cycle Arrest (AID 2282905); details: imaging, actives raise or lower the signal;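 note: cell cycle arrest scored as ratio of 2N to 4N nuclear DNA content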
Procedure, shortened: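 Readout: Hoechst 33342 nuclear DNA content by high-content fluorescent imaging, six images/well, 20x. Human HepG2 liver cells, 24 hr compound exposure, 0.39–200 uM, final DMSO 0.5% v/v. Gain or loss fitted relative to DMSO baseline.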

[10] = APR_HepG2_StressKinase_1hr: Apredica 1-hour HepG2 Assay for Stress Kinase (AID 2282906); details: HepG2 stress kinase (phospho-c-Jun) imaging, actives raise or lower the signal
Procedure, shortened: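 High-content imaging of phospho-c-Jun immunostaining (with Hoechst nuclear identification) after a 1 h exposure of HepG2 cells to 10 concentrations from 0.39 to 200 uM, final DMSO 0.5%. Fitted bidirectionally against DMSO.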

[11] = APR_HepG2_NuclearSize_24hr: Apredica 24-hour HepG2 Assay for Nuclear Size (AID 2282907); details: high-content imaging, actives raise or lower the signal
Procedure, shortened: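 Read-out: nuclear diameter from Hoechst 33342 (2 ug/mL) imaging of fixed HepG2 cells, 20x, six fields/well. Compounds ran at 0.39–200 uM for 24 hr, 0.5% DMSO final. Gain or loss was fitted bidirectionally relative to the DMSO baseline.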

[12] = APR_HepG2_CellLoss_24hr: Apredica 24-hour HepG2 Assay for Cell Loss (AID 2282908); details: high-content imaging
Procedure, shortened: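 Read-out: Hoechst 33342-stained nuclei counted by automated fluorescence imaging after formaldehyde fixation and Triton permeabilization. Ten concentrations, 0.39 to 200 uM, duplicate wells, 0.5% DMSO final. Gain or loss of signal fitted relative to DMSO baseline.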

[13] = APR_HepG2_MitoticArrest_24hr: Apredica 24-hour HepG2 Assay for Mitotic Arrest (AID 2282910); details: high-content imaging, actives raise or lower the signal
Procedure, shortened: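 HepG2, 24 hr dosing, 0.39–200 uM, 0.5% DMSO final. Formaldehyde-fixed, Triton-permeabilised, anti-phospho-histone H3 plus Hoechst. ArrayScan imaging at 20x; bidirectional fit vs DMSO baseline.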

[14] = APR_HepG2_MitoMembPot_24hr: Apredica 24-hour HepG2 Assay for Mitochondrial Membrane Potential (AID 2282911); details: imaging, actives raise or lower the signal
Procedure, shortened: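 Cells are dosed for 24 hr across 0.39 to 200 uM with solvent held at 0.5% DMSO. They are then stained with 250 nM MitoTracker Red CMXRos for 30 min, fixed in 3.7% formaldehyde and imaged.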

[15] = APR_HepG2_MitoMass_24hr: Apredica 24-hour HepG2 Assay for Mitochondrial Mass (AID 2282912); details: high-content imaging, actives raise or lower the signal
Procedure, shortened: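 HepG2, 24 hr dosing, 10 concentrations 0.39–200 uM in duplicate, DMSO 0.5% final. MitoTracker Red CMXRos 250 nM, 30 min pre-fix; 3.7% formaldehyde fix. Imaging-based fluorescence intensity; gain/loss fit vs DMSO baseline.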

[16] = APR_HepG2_p53Act_24hr: Apredica 24-hour HepG2 Assay for p53 Activation (AID 2282913); details: high-content imaging, actives raise or lower the signal;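 note: p53 protein immunofluorescence averaged per cell in HepG2 with Hoechst nuclei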
Procedure, shortened: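 Human HepG2 liver cells; 24 hr cpd treatment, 0.39–200 uM, 0.5% DMSO final. Fixed in 3.7% formaldehyde, permeabilized with 0.5% Triton X-100, stained with anti-p53/Cy5 plus Hoechst 33342. Six images per well at 20x; gain or loss vs DMSO.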

[17] = APR_HepG2_CellCycleArrest_72hr: Apredica 72-hour HepG2 Assay for Cell Cycle Arrest (AID 2282914); details: high-content imaging, actives raise or lower the signal
Procedure, shortened: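 Read-out is Hoechst-stained nuclear DNA content measured by automated fluorescence imaging (20x, six images per well), fitted in both directions relative to DMSO. Human HepG2 liver cells received 0.39–200 uM compound for 72 hr at 0.5% v/v DMSO.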

[18] = APR_HepG2_MicrotubuleCSK_24hr: Apredica 24-hour HepG2 Assay for Microtubule CSK Stabilty (AID 2282909); details: HepG2 microtubule cytoskeleton imaging, actives raise or lower the signal
Procedure, shortened: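 Read-out: alpha-tubulin immunofluorescence intensity by automated high-content imaging of fixed HepG2 cells after 24 h compound treatment. Ten concentrations, 0.39 to 200 uM, in duplicate; DMSO 0.5% v/v. Taxol positive control; DMSO-normalized bidirectional curve fitting.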

[19] = APR_HepG2_NuclearSize_1hr: Apredica 1-hour HepG2 Assay for Nuclear Size (AID 2282670); details: high-content imaging, actives raise or lower the signal
Procedure, shortened: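 Nuclear size measured by high-content imaging of Hoechst 33342 nuclear stain after formaldehyde fixation; human HepG2 line exposed 1 hr to compounds at 0.39–200 uM in 0.5% DMSO, with bidirectional curve fitting relative to DMSO.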

[20] = APR_HepG2_MitoMembPot_1hr: Apredica 1-hour HepG2 Assay for Mitochondrial Membrane Potential (AID 2282675); details: imaging, actives raise or lower the signal
Procedure, shortened: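 Mitochondrial membrane potential read as MitoTracker Red CMXRos intensity by automated imaging of fixed HepG2 cells. Dye at 250 nM for 30 min pre-fixation; compounds 0.39 to 200 uM for 1 hour, duplicate wells, 0.5% DMSO.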

Measured: AC50

CC1(C)CON(Cc2ccccc2Cl)C1=O
not listed: [18] | [19] | [20]
inactive: all other assays above

Cn1c(-c2ccccc2)cc(-c2ccccc2)[n+]1C
active: [2] 2.11 µM
not listed: [19] | [20]
inactive: all other assays above

COC(=O)NC(=S)Nc1ccccc1NC(=S)NC(=O)OC
active: [14] 26 µM | [17] 100 µM
not listed: [6] | [10] | [18]
inactive: all other assays above

Cc1nc(N(C)C)nc(OC(=O)N(C)C)c1C
not listed: [5] | [6] | [10] | [11] | [16] | [18] | [19] | [20]
inactive: all other assays above

COP(=O)(OC)O/C(C)=C/C(=O)N(C)C
not listed: [10] | [11] | [18] | [19] | [20]
inactive: all other assays above

CCSC(=O)N1CCCCCC1
not listed: [4]
inactive: all other assays above

CS(=O)(=O)c1ccc(C(=O)C2C(=O)CCCC2=O)c([N+](=O)[O-])c1
not listed: [6] | [18] | [19]
inactive: all other assays above

CCCCC(C#N)(Cn1cncn1)c1ccc(Cl)cc1 (stereo unspecified)
not listed: [6] | [11] | [18] | [20]
inactive: all other assays above
